Measurements from PubChem BioAssay AID1159580 (chemical genetic matrix, 2015).
Hit rate of the full screen: of about 5,500 compounds, about 2,000 (36%) were called active. About 18% were inconclusive and are not listed. Cut-off read from the data, not from the text of the source: active = normalized growth mostly below about 0.91 (no sharp cut-off); inconclusive = no clear call, values can overlap the other calls; inactive = mostly above about 0.92. The list shows a part of the results.

Assay: chemical genetic growth profiling, strain panel (AID 1159580);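 note: tested at 20 µM; growth read once vehicle control cultures reached saturation at 30 °C; 1 = growth at the plate median or of vehicle wells; lower values mean less growth of the strain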
Conditions: S. cerevisiae deletion strains, growth OD

Measured: normalized growth

C=C(C)C1CC=C(CO)CC1 (stereo not given)
active: locus YDR195W, strain ref2 0.809 | locus YER155C, strain BEM2 (second series), stronger effect = lower value 0.793
inactive: locus YAL021C, strain ccr4, stronger effect = lower value 0.983 | locus YAL026C, strain drs2, stronger effect = lower value 0.978 | locus YAL030W, strain snc1, stronger effect = lower value 0.973 | locus YBL061C, strain skt5, stronger effect = lower value 0.991 | locus YBR009C, strain hhf1, stronger effect = lower value 0.994 | locus YBR023C, strain chs3, stronger effect = lower value 0.981 | locus YBR171W, strain sec66, stronger effect = lower value 0.95 | locus YBR231C, strain swc5, stronger effect = lower value 0.975 | locus YBR279W, strain paf1, stronger effect = lower value 0.983 | locus YCL011C, strain gbp2, stronger effect = lower value 0.963 | locus YCL016C, strain dcc1, stronger effect = lower value 0.983 | locus YCL061C, strain MRC1, stronger effect = lower value 0.978 | locus YCL069W, strain vba3, stronger effect = lower value 0.948 | locus YCR088W, strain abp1, stronger effect = lower value 0.963 | locus YDL005C, strain med2, stronger effect = lower value 0.961 | locus YDL040C, strain nat1, stronger effect = lower value 0.959 | locus YDR001C, strain nth1, stronger effect = lower value 0.963 | locus YDR069C, strain doa4, stronger effect = lower value 0.978 | locus YDR137W, strain rgp1, stronger effect = lower value 0.941 | locus YDR159W, strain sac3, stronger effect = lower value 0.943 | locus YDR297W, strain sur2, stronger effect = lower value 0.975 | locus YDR334W, strain swr1, stronger effect = lower value 0.938 | locus YDR335W, strain msn5, stronger effect = lower value 0.965 | locus YDR392W, strain spt3, stronger effect = lower value 0.844 | locus YEL003W, strain gim4, stronger effect = lower value 0.976 | locus YEL037C, strain rad23, stronger effect = lower value 0.955 | locus YEL061C, strain CIN8 (second series), stronger effect = lower value 0.946 | locus YER015W, strain faa2, stronger effect = lower value 0.976 | locus YER016W, strain bim1, stronger effect = lower value 0.969 | locus YER111C, strain swi4, stronger effect = lower value 0.963 | locus YFR010W, strain ubp6, stronger effect = lower value 0.98 | locus YGL167C, strain pmr1, stronger effect = lower value 0.96 | locus YGL173C, strain kem1, stronger effect = lower value 0.955 | locus YGL227W, strain vid30, stronger effect = lower value 0.965 | locus YGL240W, strain doc1, stronger effect = lower value 0.954 | locus YGL253W, strain hxk2, stronger effect = lower value 0.983 | locus YHR013C, strain ard1, stronger effect = lower value 0.982 | locus YHR027C, strain rpn1, stronger effect = lower value 0.976 | locus YHR030C, strain SLT2, stronger effect = lower value 1.06 | locus YHR079C, strain IRE1, stronger effect = lower value 1.05 | locus YHR142W, strain chs7, stronger effect = lower value 0.995 | locus YJL092W, strain hpr5, stronger effect = lower value 0.938 | locus YJL095W, strain BCK1 (second series), stronger effect = lower value 0.97 | locus YJL095W, strain BCK1, stronger effect = lower value 1.02 | locus YJL115W, strain asf1, stronger effect = lower value 0.953 | locus YJL129C, strain trk1, stronger effect = lower value 0.923 | locus YJL154C, strain vps35, stronger effect = lower value 0.962 | locus YJL164C, strain tpk1, stronger effect = lower value 0.987 | locus YJL166W, strain qcr8, stronger effect = lower value 0.972 | locus YJL187C, strain SWE1, stronger effect = lower value 0.968 | locus YJR066W, strain TOR1, stronger effect = lower value 0.997 | locus YKL160W, strain elf1, stronger effect = lower value 0.978 | locus YKR026C, strain gcn3, stronger effect = lower value 0.972 | locus YKR091W, strain srl3, stronger effect = lower value 0.953 | locus YLL001W, strain dnm1, stronger effect = lower value 0.988 | locus YLL026W, stronger effect = lower value 0.976 | locus YLL041C, strain sdh2, stronger effect = lower value 0.971 | locus YLR027C, strain aat2, stronger effect = lower value 0.993 | locus YLR113W, strain HOG1, stronger effect = lower value 1.01 | locus YLR221C, strain rsa3, stronger effect = lower value 1.01 | locus YLR258W, strain gsy2, stronger effect = lower value 0.979 | locus YLR262C, strain YPT6 (second series), stronger effect = lower value 0.954 | locus YLR320W, strain mms22, stronger effect = lower value 0.983 | locus YLR342W, strain FKS1, stronger effect = lower value 0.967 | locus YLR357W, strain rsc2, stronger effect = lower value 0.92 | locus YLR370C, strain arc18, stronger effect = lower value 0.938 | locus YLR384C, strain iki3, stronger effect = lower value 0.958 | locus YML120C, strain ndi1, stronger effect = lower value 0.974 | locus YMR058W, strain fet3, stronger effect = lower value 0.968 | locus YMR125W, strain sto1, stronger effect = lower value 0.931 | locus YMR129W, stronger effect = lower value 0.955 | locus YMR205C, strain PFK2, stronger effect = lower value 0.956 | locus YMR231W, strain pep5, stronger effect = lower value 0.971 | locus YNL071W, strain lat1, stronger effect = lower value 0.953 | locus YNL183C, strain NPR1, stronger effect = lower value 0.947 | locus YNL209W, strain ssb2, stronger effect = lower value 0.968 | locus YNL248C, strain rpa49, stronger effect = lower value 0.932 | locus YNL322C, strain KRE1 (second series), stronger effect = lower value 0.948 | locus YNR049C, strain mso1, stronger effect = lower value 0.951 | locus YOR001W, strain rrp6, stronger effect = lower value 0.969 | locus YOR070C, strain gyp1, stronger effect = lower value 0.97 | locus YOR080W, strain dia2, stronger effect = lower value 0.951 | locus YOR083W, strain WHI5, stronger effect = lower value 0.994 | locus YOR106W, strain vam3, stronger effect = lower value 0.989 | locus YOR231W, strain MKK1, stronger effect = lower value 1.05 | locus YOR265W, strain rbl2, stronger effect = lower value 0.968 | locus YOR270C, strain vph1, stronger effect = lower value 0.949 | locus YOR290C, strain snf2, stronger effect = lower value 0.96 | locus YPL051W, strain arl3, stronger effect = lower value 0.99 | locus YPL078C, strain atp4, stronger effect = lower value 0.979 | locus YPL106C, strain sse1, stronger effect = lower value 0.945 | locus YPL240C, strain hsp82, stronger effect = lower value 0.959 | locus YPL256C, strain CLN2, stronger effect = lower value 1.04
